Measurements taken from the supplement of paper PMC11732987, “Enantioselective OTUD7B fragment discovery through chemoproteomics screening and high-throughput optimisation” (Communications Chemistry, 2025).

Experiments:
Experiment in all cases: log2 ratio of Biotin-Ahx-Ub-VS probe labelling (fragment/DMSO); higher = less target engagement (more negative = stronger competition), active = hit call of the paper (q ≤ 0.05, log2 ratio ≤ -1)
Conditions in all cases: compound concentration: 200 uM; treatment time: 3 h
[1] = target: T1, OTUD6B (UniProt Q8N6M0)
T1 sequence (whole entry): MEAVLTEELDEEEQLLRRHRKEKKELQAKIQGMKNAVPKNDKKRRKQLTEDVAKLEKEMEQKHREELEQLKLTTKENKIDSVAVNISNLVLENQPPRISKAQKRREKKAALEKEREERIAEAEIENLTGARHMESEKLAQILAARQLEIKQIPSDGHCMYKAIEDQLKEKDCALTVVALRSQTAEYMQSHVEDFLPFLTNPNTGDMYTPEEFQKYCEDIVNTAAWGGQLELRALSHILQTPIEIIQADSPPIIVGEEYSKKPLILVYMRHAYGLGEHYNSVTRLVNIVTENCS
Method in brief: (§1)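 HEK293T lysate, 495 µg per sample in Tris/CHAPS/IGEPAL buffer with protease inhibitors, was treated in triplicate with fragment at 200 µM or vehicle for 3 h and then with Biotin-Ahx-Ub-VS at 0.5 µM final for 1 h. Labelled DUBs were NeutrAvidin-enriched, digested with LysC and trypsin, and run by diaPASEF LC-MS/MS. Spectronaut label-free quantities were global-median-normalised, and values are average log2 fragment/vehicle ratios by unpaired t-test on proteins with ≥2 unique peptides.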

[2] = target: T2, OTUD7B (UniProt Q6GQQ9)
T2 sequence (whole entry): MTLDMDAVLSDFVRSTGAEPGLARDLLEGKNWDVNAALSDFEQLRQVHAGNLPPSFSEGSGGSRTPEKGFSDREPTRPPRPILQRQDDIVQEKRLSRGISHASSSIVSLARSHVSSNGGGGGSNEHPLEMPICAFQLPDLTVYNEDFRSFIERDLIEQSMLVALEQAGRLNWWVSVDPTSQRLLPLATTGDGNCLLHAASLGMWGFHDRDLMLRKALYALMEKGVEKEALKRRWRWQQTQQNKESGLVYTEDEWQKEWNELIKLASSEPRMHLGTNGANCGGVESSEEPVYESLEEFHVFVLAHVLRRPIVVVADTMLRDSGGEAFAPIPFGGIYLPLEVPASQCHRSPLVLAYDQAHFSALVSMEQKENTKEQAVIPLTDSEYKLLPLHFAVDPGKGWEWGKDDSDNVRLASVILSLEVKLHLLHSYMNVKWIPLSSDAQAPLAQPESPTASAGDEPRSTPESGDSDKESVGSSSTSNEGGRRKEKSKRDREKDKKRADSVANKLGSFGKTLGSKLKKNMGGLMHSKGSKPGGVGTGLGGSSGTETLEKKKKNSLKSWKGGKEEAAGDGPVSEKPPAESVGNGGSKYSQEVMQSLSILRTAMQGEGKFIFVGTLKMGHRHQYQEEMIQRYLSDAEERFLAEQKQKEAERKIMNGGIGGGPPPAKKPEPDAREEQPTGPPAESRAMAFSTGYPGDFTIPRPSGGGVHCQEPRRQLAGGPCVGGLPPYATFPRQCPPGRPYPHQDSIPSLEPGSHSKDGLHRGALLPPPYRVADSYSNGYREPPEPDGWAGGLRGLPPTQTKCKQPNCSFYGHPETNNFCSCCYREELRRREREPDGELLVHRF
Method in brief: as §1

[3] = target: PRPF8 (UniProt Q6P2Q9)
Method in brief: as §1

[4] = target: T3, PSMD7 (UniProt P51665)
T3 sequence (whole entry): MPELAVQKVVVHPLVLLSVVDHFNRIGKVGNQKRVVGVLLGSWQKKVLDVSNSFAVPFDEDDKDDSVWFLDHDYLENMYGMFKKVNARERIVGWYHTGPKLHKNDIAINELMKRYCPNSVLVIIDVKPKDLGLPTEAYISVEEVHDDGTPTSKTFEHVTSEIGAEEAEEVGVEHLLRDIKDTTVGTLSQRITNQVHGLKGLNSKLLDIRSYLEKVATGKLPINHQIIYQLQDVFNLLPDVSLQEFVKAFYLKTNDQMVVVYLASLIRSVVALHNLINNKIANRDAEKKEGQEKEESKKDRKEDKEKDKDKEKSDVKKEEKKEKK
Method in brief: as §1

[5] = target: UCHL1 (UniProt P09936)
UCHL1, sequence (P09936 whole entry, looked up): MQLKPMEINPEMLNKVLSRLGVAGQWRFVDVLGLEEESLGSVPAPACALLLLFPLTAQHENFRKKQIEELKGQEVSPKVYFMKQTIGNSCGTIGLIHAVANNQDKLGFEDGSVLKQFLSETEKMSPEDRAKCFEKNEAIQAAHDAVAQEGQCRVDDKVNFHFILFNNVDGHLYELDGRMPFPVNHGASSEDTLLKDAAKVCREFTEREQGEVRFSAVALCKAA
Method in brief: as §1

[6] = target: T4, UCHL3 (UniProt P15374)
T4 sequence (whole entry): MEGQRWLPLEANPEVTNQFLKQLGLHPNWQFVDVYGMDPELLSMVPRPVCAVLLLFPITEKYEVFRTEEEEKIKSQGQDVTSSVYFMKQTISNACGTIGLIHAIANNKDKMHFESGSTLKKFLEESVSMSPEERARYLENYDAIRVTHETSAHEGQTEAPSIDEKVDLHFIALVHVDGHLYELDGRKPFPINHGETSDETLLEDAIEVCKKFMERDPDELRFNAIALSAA
Method in brief: as §1

[7] = target: T5, UCHL5 (UniProt Q9Y5K5)
T5 sequence (whole entry): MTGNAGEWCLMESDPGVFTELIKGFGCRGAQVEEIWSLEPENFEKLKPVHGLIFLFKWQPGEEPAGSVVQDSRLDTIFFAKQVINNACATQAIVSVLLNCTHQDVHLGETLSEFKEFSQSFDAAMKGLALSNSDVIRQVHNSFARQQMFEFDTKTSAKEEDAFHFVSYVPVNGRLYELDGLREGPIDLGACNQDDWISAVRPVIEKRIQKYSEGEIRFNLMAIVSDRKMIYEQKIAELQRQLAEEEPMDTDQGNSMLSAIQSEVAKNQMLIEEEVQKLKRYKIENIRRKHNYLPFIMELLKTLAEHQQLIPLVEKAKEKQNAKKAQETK
Method in brief: as §1

[8] = target: USP10 (UniProt Q14694)
USP10, sequence (Q14694 whole entry): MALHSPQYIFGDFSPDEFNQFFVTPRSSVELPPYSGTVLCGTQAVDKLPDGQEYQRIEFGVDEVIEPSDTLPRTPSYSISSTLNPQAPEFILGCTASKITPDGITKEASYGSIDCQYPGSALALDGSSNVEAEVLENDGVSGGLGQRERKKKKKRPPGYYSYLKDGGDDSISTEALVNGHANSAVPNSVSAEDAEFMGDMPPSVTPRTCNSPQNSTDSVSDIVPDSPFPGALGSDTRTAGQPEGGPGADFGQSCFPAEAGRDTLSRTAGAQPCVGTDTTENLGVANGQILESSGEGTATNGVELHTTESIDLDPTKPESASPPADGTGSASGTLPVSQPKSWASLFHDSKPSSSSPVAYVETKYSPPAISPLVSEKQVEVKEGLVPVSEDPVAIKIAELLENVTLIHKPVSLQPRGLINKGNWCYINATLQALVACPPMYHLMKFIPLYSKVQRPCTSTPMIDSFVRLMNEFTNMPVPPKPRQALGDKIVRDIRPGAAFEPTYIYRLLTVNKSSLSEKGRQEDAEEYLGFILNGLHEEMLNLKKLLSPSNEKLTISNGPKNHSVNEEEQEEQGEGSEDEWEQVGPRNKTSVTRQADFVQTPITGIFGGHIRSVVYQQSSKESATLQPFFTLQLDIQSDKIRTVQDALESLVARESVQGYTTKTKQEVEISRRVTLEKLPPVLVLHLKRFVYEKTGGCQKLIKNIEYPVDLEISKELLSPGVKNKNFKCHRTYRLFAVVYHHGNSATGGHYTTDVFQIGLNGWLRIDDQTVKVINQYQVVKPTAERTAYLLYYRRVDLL
Method in brief: as §1

[9] = target: T6, USP15 (UniProt Q9Y4E8)
T6 sequence (whole entry): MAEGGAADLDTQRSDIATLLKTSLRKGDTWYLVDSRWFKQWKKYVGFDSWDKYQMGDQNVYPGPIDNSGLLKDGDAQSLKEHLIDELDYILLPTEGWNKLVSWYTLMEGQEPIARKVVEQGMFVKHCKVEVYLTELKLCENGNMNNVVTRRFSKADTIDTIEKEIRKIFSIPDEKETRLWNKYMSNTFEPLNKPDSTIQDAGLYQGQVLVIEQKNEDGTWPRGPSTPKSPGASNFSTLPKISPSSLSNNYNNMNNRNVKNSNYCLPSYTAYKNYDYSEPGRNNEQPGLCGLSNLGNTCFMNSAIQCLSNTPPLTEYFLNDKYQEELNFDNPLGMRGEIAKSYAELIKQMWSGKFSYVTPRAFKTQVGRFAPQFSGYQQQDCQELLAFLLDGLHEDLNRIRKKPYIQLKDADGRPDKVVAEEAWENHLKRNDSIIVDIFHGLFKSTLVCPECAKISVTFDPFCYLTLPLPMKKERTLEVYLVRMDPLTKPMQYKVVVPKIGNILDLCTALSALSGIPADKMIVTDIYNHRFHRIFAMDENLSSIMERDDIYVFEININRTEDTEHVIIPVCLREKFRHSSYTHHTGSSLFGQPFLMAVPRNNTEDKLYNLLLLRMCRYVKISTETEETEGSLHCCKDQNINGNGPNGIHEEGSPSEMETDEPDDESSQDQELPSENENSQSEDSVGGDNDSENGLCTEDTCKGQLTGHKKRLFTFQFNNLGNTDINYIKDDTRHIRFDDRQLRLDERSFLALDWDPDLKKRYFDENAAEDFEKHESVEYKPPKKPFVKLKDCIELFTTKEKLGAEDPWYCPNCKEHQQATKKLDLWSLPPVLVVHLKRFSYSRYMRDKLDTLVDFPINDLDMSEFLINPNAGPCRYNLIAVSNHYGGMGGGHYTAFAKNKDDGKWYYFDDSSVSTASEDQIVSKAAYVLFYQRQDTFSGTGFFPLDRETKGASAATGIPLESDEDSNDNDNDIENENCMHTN
Method in brief: as §1

[10] = target: USP16 (UniProt Q9Y5T5)
USP16, sequence (Q9Y5T5 whole entry, looked up): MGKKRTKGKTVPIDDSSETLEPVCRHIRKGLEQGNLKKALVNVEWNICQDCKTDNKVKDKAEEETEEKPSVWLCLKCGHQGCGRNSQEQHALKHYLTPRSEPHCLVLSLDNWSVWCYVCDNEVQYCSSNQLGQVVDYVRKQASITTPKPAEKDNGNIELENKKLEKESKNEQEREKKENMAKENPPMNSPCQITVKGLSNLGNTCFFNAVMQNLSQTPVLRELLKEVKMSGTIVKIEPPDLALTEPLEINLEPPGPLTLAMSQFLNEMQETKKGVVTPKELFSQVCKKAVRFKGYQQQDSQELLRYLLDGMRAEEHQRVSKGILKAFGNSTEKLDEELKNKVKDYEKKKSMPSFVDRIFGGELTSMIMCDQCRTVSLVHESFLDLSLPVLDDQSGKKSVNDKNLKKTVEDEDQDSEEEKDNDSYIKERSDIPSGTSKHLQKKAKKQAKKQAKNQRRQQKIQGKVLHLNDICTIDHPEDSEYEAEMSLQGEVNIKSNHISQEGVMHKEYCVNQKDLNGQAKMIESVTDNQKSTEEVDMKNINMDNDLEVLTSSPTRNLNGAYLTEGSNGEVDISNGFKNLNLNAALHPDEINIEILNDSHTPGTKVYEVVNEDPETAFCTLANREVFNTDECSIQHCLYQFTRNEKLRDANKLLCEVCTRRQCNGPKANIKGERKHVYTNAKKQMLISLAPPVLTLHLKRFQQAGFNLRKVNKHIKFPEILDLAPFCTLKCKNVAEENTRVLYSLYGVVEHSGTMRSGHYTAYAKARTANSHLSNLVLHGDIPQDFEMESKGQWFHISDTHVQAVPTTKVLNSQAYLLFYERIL
Method in brief: as §1

Measured: log2 ratio of Biotin-Ahx-Ub-VS probe labelling

O=C(CCl)N1CCOC2(CCC2)CC1
active: [5] -1.35
inactive: [1] -0.0124 | [2] -0.961 | [3] -0.071 | [4] -0.283 | [6] 0.146 | [7] -0.0451 | [8] -0.118 | [9] -0.447 | [10] 0.117
